“And” between values parts separate entries of the source, which are not always exact repeats. Equal entries are not always repeated. More than one record can exist for a structure, and the calls need not agree. The source made the active and inactive calls. How the source made its calls: active means hit-call score of the fitted dose curve at least 0.9, where 1 is the maximum; inactive means score below 0.9.

By AC50 is commonly meant the concentration giving half of the maximal activity seen.

Read-out in the experiment: urokinase plasminogen activator (uPA), PLAU (gene 5328)
Put plainly: BSK_KF3CT_uPA: BioMAP Diversity Plus: KF3CT Assay for urokinase plasminogen activator (uPA) Biomarker Activity (AID 2283075). Conditions: primary human keratinocytes with fibroblasts; actives raise or lower the signal. The procedure:
BSK_KF3CT is a cell-based, multiplexed-readout assay that uses keratinocytes and foreskin fibroblasts, a human skin primary cell co-culture, with measurements taken at 24 hours after chemical dosing in a 96-well plate.BSK_KF3CTA is an assay component measured in the BSK_KF3CT assay. It measures uPA antibody related to regulation of gene expression using ELISA technology.Data from the assay component BSK_KF3CTA was analyzed into 1 assay endpoint. This assay endpoint, BSK_KF3CTA, was analyzed with bidirectional fitting relative to DMSO as the negative control and baseline of activity. Using a type of binding reporter, gain or loss-of-signal activity can be used to understand changes in the signaling as they relate to the gene PLAU. Furthermore, this assay endpoint can be referred to as a primary readout, because this assay has produced multiple assay endpoints where this one serves a signaling function. To generalize the intended target to other relatable targets, this assay endpoint is annotated to the protease intended target family, where the subfamily is serine protease.
The levels of cell surface (or secreted, indicated by the prefix "s") biomarker endpoints were measured by ELISA. Overt cytotoxicity to cells in confluent adherent cultures (all systems other than the BT system) was assessed by measuring total protein levels using sulforhodamine B (SRB) staining in parallel cultures at the time of biomarker measurements, indicated as SRB endpoints. For proliferation assays for adherent cell types, individual cell types are cultured at sub-confluence and relative cell numbers quantified by SRB staining at time points optimized for each system (48 h: 3C and CASM3C systems; 72 h: BT and HDF3CGF systems; 96 h: SAg system). SRB was performed by staining cells with 0.1% SRB after fixation with 10% TCA and reading wells at 560 nm.Viability and proliferation of PBMC (T cells) was quantified by Alamar Blue reduction for the SAg and BT systems. For PBMC viability (referred to as PBMC Cytotoxicity within the assay endpoint names), cells were plated (75,000/well in a 96-well plate) and then chemical samples added for 1 h before addition of activators, SEB and TSST-1 (20 ng/mL final concentration each). Cells were incubated for 90 h. Then, Alamar Blue (20 uL/well) (Invitrogen, Cat DAL1100) was added for 6 h, and the plates were read with a fluorescence microplate reader at 546/580 nm (excitation/emission). For PBMC proliferation, cells were plated and activated as above but incubated for only 16 h prior to addition of Alamar Blue. Plates were read after 6 h.
On to `CC(C)c1cccc(C(C)C)c1N`, for which the result was inactive.

As to `C1CNCCN1`, the outcome was inactive. As to `O=C1CCCCCCCCCCC1`, the outcome was inactive. Consider `CCN1CN(CC)CN(CC)C1`, for which the result was inactive. Regarding `CCCCCCCCCCCC(C)=O`, the result was inactive.

`Nc1ccc(C(=O)O)cc1`: the outcome was inactive. Turning to `O=C(O)C(F)(F)C(F)(F)C(F)(F)C(F)(F)C(=O)O`, the outcome was inactive. As for `CC(C)[N+](C)(CCOC(=O)C1c2ccccc2Oc2ccccc21)C(C)C`, the outcome was inactive.

Turning to `CC1=CC=C(C(C)C)CC1`, the outcome was inactive. With `CC=C(C)C(C)=O`, the result was inactive. Regarding `Nc1nc(N)nc(-c2ccccc2)n1`, the outcome was inactive.

Take `COc1ccc(C(=O)/C(Br)=C\C(=O)O)cc1`: the AC50 is 31.7 µM (active) and the outcome was inactive.

With `Oc1ccccc1Cc1ccccc1O`, the outcome was inactive. Regarding `c1ccc(Nc2cccc3ccccc23)cc1`, the AC50 was 33.8 µM (active) and 32.2 µM (active). `CCNc1nc(NC(C)(C)C)nc(OC)n1`: the result was inactive. Still for that read-out and setting: to `CC1(C)CC(O)CC(C)(C)N1[O]` belongs “inactive”. In the case of `CC/C=C\CCOC(=O)c1ccccc1O`, the AC50 was 29.8 µM (active). Take `C=CC(=O)NC(C)(C)C`: the result was inactive. On to `CC(CCC(=O)O)(c1ccc(O)cc1)c1ccc(O)cc1`, for which the result was inactive. The same measure, in the same setting: to `CC(Cl)COP(=O)(OCC(C)Cl)OCC(C)Cl` (stereo not given) belongs “inactive”. Take `CC=C(C)C=CC=C(C)C`: the AC50 was 3.13 µM (active). With `C=CC(=O)NCOCCCC`, the result was inactive.

With `CCC1(C)C(=O)N(Cl)C(=O)N1Cl` (stereo not given), the outcome was inactive.

For `CC(C)C(=O)OCCc1ccccc1`, the outcome was inactive. Consider `Cc1ccc([N+](=O)[O-])cc1N`, for which the result was inactive. With `CC/C=C\C/C=C\C/C=C\CCCCCCCC(=O)OC`, the AC50 is 20 µM (active). For `CCOC(=O)C1=NN(c2ccc(Cl)cc2Cl)C(C)(C(=O)OCC)C1` (stereo not given), the outcome was inactive. As to `CCOC(=O)/C=C\C(=O)OCC`, the result was inactive. Turning to `CCc1cccc(C)c1N(C(=O)CS(=O)(=O)O)C(C)COC` (stereo not given), the result was inactive. Regarding `CCCCCCCCC(CO)CCCCCC` (stereo not given), the result was inactive.

`CCCCCCCO`: the result was inactive.

Consider `C=CC(=O)OCC(C)OCC(C)OCC(C)OC(=O)C=C` (stereo not given), for which the AC50 was 20 µM (active). As to `COc1ccc(C(=O)c2ccccc2)c(O)c1`, the outcome was inactive. As for `CCCCCCCCCCCC(=O)N(C)CC(=O)O`, the result was inactive. Same read-out and setting: next, `C=CC(=O)OCCCCCCCC(C)C`: “inactive”; `C[N+](C)(C)CCCNS(=O)(=O)C(F)(F)C(F)(F)C(F)(F)C(F)(F)C(F)(F)C(F)(F)C(F)(F)C(F)(F)F`: “inactive”; `COC(OC)(C(=O)c1ccccc1)c1ccccc1`: “inactive”. In the case of `O=C(Cl)c1c(Cl)c(Cl)c(C(=O)Cl)c(Cl)c1Cl`, the outcome was inactive. In the case of `CCCCCCOC(=O)CCCCC(=O)OCCCCCC`, the result was inactive.
